The source made the active and inactive calls. Rule for the calls: active = hit-call score of the fitted dose curve at least 0.9, where 1 is the maximum; inactive = score below 0.9.

Assay [1] can be described thus: ATG_CRE_CIS: Attagene CIS-FACTORIAL HepG2 Assay for human cAMP Responsive Element (CRE) binding protein 3 (AID 2282926). The conditions noted are these: HepG2 CRE cis-reporter, Attagene multiplexed mRNA; actives raise or lower the signal. The procedure, abridged:
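Induced reporter mRNA from a CRE cis element, measured in HepG2 among many multiplexed units at 24 h. Detection used RT-PCR plus capillary electrophoresis of fluorescent fragments; DMSO served as negative control.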

In assay [2] the target is CCAAT/enhancer-binding protein beta (Homo sapiens) (UniProt P17676). The assay can be described thus: ATG_C_EBP_CIS: Attagene CIS-FACTORIAL HepG2 Assay for human CCAAT/Enhancer Binding Protein (C/EBP) beta (AID 2282927). The conditions noted are these: HepG2 Attagene cis-factorial transcription factor reporter; actives raise or lower the signal. The procedure, abridged:
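Endogenous C/EBPb-driven reporter transcripts measured in transfected human HepG2 cells at 24 h via RT-PCR and capillary electrophoresis of labelled fragments. Activity fitted in both directions relative to DMSO baseline.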

Assay [3] in a line: ATG_CMV_CIS: Attagene CIS-FACTORIAL HepG2 Assay for human CMV (Internal Marker) (AID 2282928).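 Note: endpoint acts as a background internal control marker rather than a target.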 The conditions noted are these: HepG2 CMV promoter reporter, transcription factor profiling; actives raise or lower the signal. The gist of the method: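 24 h chemical treatment, HepG2 with transient multi-reporter transfection; RNA → oligo(dT) RT → PCR → 6-FAM extension → HpaI digest → CE fluorescence. Bidirectional fit, DMSO negative control.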

The nature of assay [4]: ATG_DR4_LXR_CIS: Attagene CIS-FACTORIAL HepG2 Assay for human Liver X Receptor (LXR), DR4 submotif (AID 2282929). The conditions noted are these: HepG2 Attagene DR4 cis-reporter, mRNA transcription; actives raise or lower the signal. The gist of the method: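 HepG2 cells were transiently transfected with multiple cis-regulated reporter units and dosed for 24 hours. The DR4 reporter mRNA was quantified by RT-PCR, 6-FAM labelling and capillary electrophoresis. Bidirectional fits used DMSO as baseline.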

Assay [5] addresses Aryl hydrocarbon receptor (Homo sapiens) (UniProt P35869). The assay can be described thus: ATG_Ahr_CIS: Attagene CIS-FACTORIAL HepG2 Assay for human Aryl Hydrocarbon Receptor (Ahr) (AID 2282930). The note with it: HepG2 AhR cis-factorial reporter transcription; actives raise or lower the signal. The procedure, abridged: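 Reporter mRNA levels, quantified by RT-PCR and fluorescent capillary electrophoresis, reflect endogenous AhR transcriptional activity in HepG2 cells carrying transfected cis-promoter reporter constructs. Readout at 24 h post-dose; gain or loss fitted against DMSO baseline.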

A short description of assay [6]: ATG_AP_1_CIS: Attagene CIS-FACTORIAL HepG2 Assay for human Activator Protein 1 (AP-1) (AID 2282931). The conditions noted are these: HepG2 Attagene cis-factorial AP-1 reporter mRNA; actives raise or lower the signal. The procedure, abridged:
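HepG2 cells transiently transfected with cis-element-driven reporter transcription units, dosed for 24 hours. Reporter mRNA measured by RT-PCR, 6-FAM labelling, HpaI digestion and capillary electrophoresis. Bidirectional fitting against DMSO baseline.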

Assay [7] is described as follows: ATG_AP_2_CIS: Attagene CIS-FACTORIAL HepG2 Assay for human Activator Protein 2 (AP-2) (AID 2282932). The conditions noted are these: HepG2 AP-2 cis-reporter, Attagene transcription factor profiling; actives raise or lower the signal. The procedure, abridged: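 Endogenous transcription factor activity is reported through transfected multiplex reporter constructs in HepG2, after 24 h of compound exposure. Transcripts were quantified by RT-PCR and capillary electrophoresis of fluorescent fragments. Bidirectional fit against DMSO.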

The nature of assay [8]: ATG_BRE_CIS: Attagene CIS-FACTORIAL HepG2 Assay for human Bone Morphogenetic Protein (BMP) Response Element (BRE) (AID 2282933). The conditions noted are these: HepG2 BMP response element reporter, Attagene transcription factor profiling; actives raise or lower the signal. The procedure, abridged:
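Multiplexed cis-reporter assay, HepG2, 24 h exposure. mRNA from reporter units quantified via RT-PCR/CE; DMSO baseline; bidirectional curve fit.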

Assay [9] deals with Retinoic acid receptor alpha (Homo sapiens) (UniProt P10276). The assay can be described thus: ATG_DR5_RAR_CIS: Attagene CIS-FACTORIAL HepG2 Assay for human Retinoic Acid Receptor Alpha (RARE), DR5 submotif (AID 2282934).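 For AC50: reporter responds to endogenous RAR alpha beta and gamma in HepG2 not RARA alone.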 The conditions noted are these: HepG2 Attagene cis-factorial RARE DR5 reporter, mRNA; actives raise or lower the signal. The procedure, abridged: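 Reporter transcripts from a DR5-regulated unit, measured via RT-PCR plus capillary electrophoresis, reflect endogenous RAR activity in transiently transfected human HepG2 liver cells. Exposure lasted 24 h; gain or loss of signal scored against DMSO.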
Retinoic acid receptor alpha (Homo sapiens), sequence (P10276 whole entry, looked up): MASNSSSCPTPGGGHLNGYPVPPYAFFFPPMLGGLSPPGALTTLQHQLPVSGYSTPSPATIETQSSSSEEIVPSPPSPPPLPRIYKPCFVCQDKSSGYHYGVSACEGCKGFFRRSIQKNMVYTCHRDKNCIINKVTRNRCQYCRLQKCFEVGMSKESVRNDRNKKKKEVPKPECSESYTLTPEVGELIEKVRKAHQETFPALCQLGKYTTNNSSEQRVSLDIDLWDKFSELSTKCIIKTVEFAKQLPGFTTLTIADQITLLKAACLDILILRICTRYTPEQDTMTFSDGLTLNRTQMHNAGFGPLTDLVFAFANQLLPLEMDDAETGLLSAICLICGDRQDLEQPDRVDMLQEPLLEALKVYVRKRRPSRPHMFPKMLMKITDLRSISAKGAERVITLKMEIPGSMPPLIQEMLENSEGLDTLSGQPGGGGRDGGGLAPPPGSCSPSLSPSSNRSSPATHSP

The target of assay [10] is Transcription factor E2F1 (Homo sapiens) (UniProt Q01094). The assay is described as follows: ATG_E2F_CIS: Attagene CIS-FACTORIAL HepG2 Assay for human E2F Transcription Factor 1 (AID 2282935). The conditions noted are these: HepG2 Attagene cis-reporter, E2F reporter RNA transcripts; actives raise or lower the signal. The procedure, abridged:
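Gain or loss of reporter transcript, fitted against DMSO, reflects E2F1-driven transcription. Transiently transfected HepG2 dosed 24 h before RNA isolation. Quantified by fluorescent RT-PCR products separated by capillary electrophoresis.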

CCAAT/enhancer-binding protein beta (Homo sapiens), sequence (P17676 whole entry, looked up, the tested form may be a part): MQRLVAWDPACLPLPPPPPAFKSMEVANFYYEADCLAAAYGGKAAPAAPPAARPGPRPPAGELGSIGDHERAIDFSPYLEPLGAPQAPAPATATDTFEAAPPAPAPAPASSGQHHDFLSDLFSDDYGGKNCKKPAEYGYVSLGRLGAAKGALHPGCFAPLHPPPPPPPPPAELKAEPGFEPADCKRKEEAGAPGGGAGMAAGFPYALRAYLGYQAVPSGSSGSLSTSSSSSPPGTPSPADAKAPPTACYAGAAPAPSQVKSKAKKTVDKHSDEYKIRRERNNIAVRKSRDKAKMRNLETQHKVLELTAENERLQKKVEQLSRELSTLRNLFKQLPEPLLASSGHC
Transcription factor E2F1 (Homo sapiens), sequence (Q01094 whole entry, looked up): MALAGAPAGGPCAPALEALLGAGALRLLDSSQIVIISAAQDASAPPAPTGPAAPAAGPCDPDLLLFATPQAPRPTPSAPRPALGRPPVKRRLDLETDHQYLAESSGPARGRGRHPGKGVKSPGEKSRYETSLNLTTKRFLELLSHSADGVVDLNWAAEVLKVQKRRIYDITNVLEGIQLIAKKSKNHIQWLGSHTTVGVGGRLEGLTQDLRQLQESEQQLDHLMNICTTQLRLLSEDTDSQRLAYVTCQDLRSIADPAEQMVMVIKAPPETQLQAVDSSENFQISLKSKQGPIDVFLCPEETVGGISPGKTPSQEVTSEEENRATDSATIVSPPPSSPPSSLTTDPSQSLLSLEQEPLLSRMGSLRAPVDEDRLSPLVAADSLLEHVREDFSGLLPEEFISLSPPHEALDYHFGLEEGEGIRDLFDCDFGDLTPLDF
Aryl hydrocarbon receptor (Homo sapiens), sequence (P35869 whole entry, looked up): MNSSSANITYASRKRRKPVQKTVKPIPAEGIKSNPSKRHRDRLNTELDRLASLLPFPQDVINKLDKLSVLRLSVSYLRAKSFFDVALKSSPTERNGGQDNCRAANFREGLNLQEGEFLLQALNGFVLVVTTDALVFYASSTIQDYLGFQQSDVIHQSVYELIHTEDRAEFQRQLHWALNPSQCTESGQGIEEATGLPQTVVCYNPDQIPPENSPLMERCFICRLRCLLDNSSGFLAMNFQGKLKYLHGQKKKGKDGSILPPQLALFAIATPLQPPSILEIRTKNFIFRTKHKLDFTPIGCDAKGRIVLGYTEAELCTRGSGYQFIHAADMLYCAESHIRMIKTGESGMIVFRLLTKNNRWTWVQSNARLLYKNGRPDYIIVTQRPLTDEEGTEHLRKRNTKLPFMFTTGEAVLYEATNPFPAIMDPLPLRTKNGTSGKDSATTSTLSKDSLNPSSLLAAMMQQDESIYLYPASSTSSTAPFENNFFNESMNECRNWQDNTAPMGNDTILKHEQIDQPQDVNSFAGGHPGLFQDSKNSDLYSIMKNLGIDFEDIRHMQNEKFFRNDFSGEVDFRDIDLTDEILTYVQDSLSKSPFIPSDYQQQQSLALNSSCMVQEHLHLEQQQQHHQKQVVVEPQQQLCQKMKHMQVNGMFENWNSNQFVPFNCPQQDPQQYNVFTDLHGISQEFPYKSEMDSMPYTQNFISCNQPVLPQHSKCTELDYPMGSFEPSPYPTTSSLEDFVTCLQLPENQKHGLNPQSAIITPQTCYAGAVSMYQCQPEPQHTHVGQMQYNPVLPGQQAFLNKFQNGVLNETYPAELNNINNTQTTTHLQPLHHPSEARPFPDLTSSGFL

Consider `c1c[nH]cn1`, for which the call in assay [1], in [2], in assay [3], in [4], in [5] and in [6] was inactive. Also, the result in [7], in assay [8], in [9] and in [10] was inactive.

On to `O=S(=O)(O)c1ccc2cc(O)c(S(=O)(=O)O)cc2c1`, for which the outcome in [1], in assay [2], in assay [6], in [7], in assay [8] and in [9] was inactive. Besides, the compound was classed as inactive in assay [10]. The AC50 in [3] is 166 µM (active); in assay [4], 60.8 µM (active); in assay [5] it was 138 µM (active).

As to `C=CC(=O)OCCOC1C2CCC1C1CC=CC12` (stereo unspecified), the compound was called inactive in assay [1], in assay [2], in assay [3], in assay [4], in [5] and in assay [6]. In addition, the outcome in [7], in assay [8] and in assay [9] was inactive.

For `CCCc1ccc(OC)cc1`, the compound was classed as inactive in assay [1], in assay [2], in assay [3], in [4], in [5] and in [6]. The outcome in assay [7], in [8] and in assay [9] was inactive.

For `Oc1ccc(Cl)cc1Cc1cc(Cl)ccc1O`, the concentration at half-maximal activity (AC50) in assay [1] was 3.51 µM (active); in [4], 7.95 µM (active); in assay [6], 17.6 µM (active); in [7], 15.4 µM (active); in [8], 3.46 µM (active); in assay [9] it was 3.08 µM (active). Besides, the outcome in [2], in assay [3], in assay [5] and in assay [10] was inactive.

For the compound `CCC(C)C=O` (stereo unspecified), the result in assay [1], in assay [2], in [3], in assay [4], in assay [5] and in assay [6] was inactive. Also, the compound was called inactive in assay [7], in assay [8], in [9] and in [10].

`CC(C)(C)c1ccc(OC(=O)c2ccccc2O)cc1`: the call in assay [1], in assay [2], in [4], in assay [5], in [6] and in [7] was inactive. Also, the outcome in [8], in assay [9] and in assay [10] was inactive. The AC50 in [3] is 34.7 µM (active).

Consider `CC(C)=CCCC(C)C=O` (stereo unspecified), for which the result in assay [1], in [2], in [3], in assay [4], in assay [5] and in assay [6] was inactive. The result in assay [7], in [8], in [9] and in assay [10] was inactive.

Take `C[Si](C)(CCCN)O[Si](C)(C)CCCN`: the compound was called inactive in assay [1], in [2], in [3], in assay [4], in [5] and in assay [6]. Also, the compound was classed as inactive in assay [7], in assay [8], in [9] and in assay [10].

Take `Cc1cc(C)c(C(=O)O)c(C)c1`: the compound was called inactive in [1], in assay [2], in [3], in [4], in [5] and in [6]. Besides, the call in [7], in assay [8] and in [9] was inactive.

With `CC(C)CC(O)Cc1ccccc1` (stereo unspecified), the call in assay [1], in assay [2], in assay [3], in assay [4], in [5] and in assay [6] was inactive. The outcome in assay [7], in [8] and in assay [9] was inactive.

As to `OC1CCCC1`, the result in assay [1], in [2], in assay [3], in assay [4], in assay [5] and in [6] was inactive. For the same compound, the outcome in [7], in [8] and in assay [9] was inactive.

As to `O=C(Nc1ccccc1)c1ccccc1O`, the result in assay [1], in [3], in [4], in assay [7], in [9] and in assay [10] was inactive. Besides, the AC50 in assay [2] is 53.4 µM (active); in [5], 19.1 µM (active); in assay [6], 27 µM (active); in assay [8], 30.7 µM (active).

Regarding `C=CC(=O)OCC(Br)CBr` (stereo unspecified), the result in [1], in assay [5], in assay [6], in assay [7], in [8] and in [9] was inactive. The AC50 was 180 µM (active) in assay [2], 100 µM (active) in assay [3] and 53.4 µM (active) in assay [4].

Regarding `c1cc(C(c2ccc(OCC3CO3)cc2)C(c2ccc(OCC3CO3)cc2)c2ccc(OCC3CO3)cc2)ccc1OCC1CO1` (stereo unspecified), the values for the AC50 in assay [1], in [3] and in assay [4] were 30.7 µM (active), 64.3 µM (active) and 33.1 µM (active), respectively. Moreover, the outcome in [2], in assay [5], in assay [6], in assay [7], in [8] and in assay [9] was inactive.

As to `FC(F)=C(F)OC(F)(F)C(F)(F)C(F)(F)F`, the compound was classed as inactive in assay [1], in assay [2], in [3], in [4], in assay [5] and in [6]. For the same compound, the outcome in assay [7], in assay [8], in [9] and in [10] was inactive.

Take `CCOC(F)(F)C(F)(F)C(F)(F)C(F)(F)F`: the compound was classed as inactive in assay [1], in assay [2], in assay [3], in assay [4], in assay [5] and in assay [6]. For the same compound, the outcome in assay [7], in [8], in assay [9] and in assay [10] was inactive.

For the compound `CC(C)=CCC[C@H](C)CCO`, the compound was called inactive in assay [1], in [2], in [3], in assay [4], in [5] and in assay [6]. Also, the result in [7], in assay [8], in assay [9] and in [10] was inactive.

Turning to `[Cl][In]([Cl])[Cl]`, the outcome in assay [1], in assay [2], in assay [3], in assay [4], in assay [5] and in assay [6] was inactive. Besides, the call in assay [7], in [8], in [9] and in assay [10] was inactive.

`CCCCC(CC)CCC(CC(C)C)OS(=O)(=O)O` (stereo unspecified): the AC50 is 142 µM (active) in assay [1] and 139 µM (active) in assay [6]. The result in assay [2], in assay [3], in [4], in assay [5], in [7] and in assay [8] was inactive. The result in assay [9] and in assay [10] was inactive.

Regarding `NC(=O)N=NC(N)=O`, the outcome in [1], in assay [2], in assay [3], in assay [4], in assay [5] and in [6] was inactive. For the same compound, the outcome in assay [7] and in [9] was inactive. Besides, the AC50 in assay [8] was 35 µM (active).

Turning to `O=S(=O)(O)c1cc(S(=O)(=O)O)c2ccc3c(S(=O)(=O)O)cc(S(=O)(=O)O)c4ccc1c2c43`, the compound was called inactive in assay [1], in [2], in assay [3], in [4], in [5] and in assay [6]. The result in assay [7], in [8], in assay [9] and in [10] was inactive.

As to `C=C(C)[C@@H]1CCC2=CCC[C@@H](C)[C@]2(C)C1`, the compound was classed as inactive in assay [1], in assay [2], in assay [4], in assay [5], in [7] and in assay [8]. In [9], the compound was called inactive. For the same compound, the AC50 in assay [3] is 67 µM (active); in [6], 100 µM (active).

With `CC(C)C(=O)C(C)C`, the half-maximal activity concentration (AC50) in assay [1] was 36.9 µM (active); in [6], 66.5 µM (active). The outcome in assay [2], in assay [3], in assay [4], in assay [5], in [7] and in assay [8] was inactive. The call in assay [9] and in assay [10] was inactive.

On to `CC/C=C\CCOC(=O)CCCCC`, for which the result in [1], in assay [2], in [3], in [4], in assay [5] and in assay [6] was inactive. Further, the result in [7], in assay [8], in [9] and in assay [10] was inactive.

For orientation: AC50 means the concentration giving half of the maximal activity seen.

These data come from PubChem BioAssay (EPA / NIEHS).
